# In PubChem BioAssay (NCI):
# About 83,000 compounds went through this panel and 20% of them were active in at least one assay; those are over-represented in the sample as a whole.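 Treatment: one concentration, 48 hours, 96-well format. Scoring: percent growth, with anything below 10 considered active.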 Activity calls are given as the source filed them.
# System: SNB-75 CNS
# Assay: NCI-60 one-dose screen, 48 h (100 = growth as untreated, 0 = no growth, -100 = all killed)
# Conditions: 10 µM
# Description: Growth inhibition of the SNB-75 human tumor cell line is measured as a screen for anti-cancer activity. Cells are grown in 96 well plates and exposed to the test compound for 48 hours. Compounds are tested at a single concentration, which is 10^-5 M for most compounds. The reported endpoint is percent growth (GI% or GIPRCNT), where numbers from 0 - 100% represent growth inhibition, and numbers from -100% - 0 represent cell death. For example, a value of 40 represents 60% growth inhibition. A value of 0 means no net growth occurred over the course of the experiment. A value of -40 indicates 40% of cells at the beginning of the experiment died by the end of the experiment. A value of -100 means all cells are dead at the end of the experiment.
# NCI-60 Human Tumor Cell Lines Screen was performed using the standard one-dose NCI protocol, which is described in more detail at https://dtp.cancer.gov/discovery_development/nci-60/default.htm.
# Compounds with GIPRCNT values below 10 were considered active. Activity score was based on GIPRCNT using the following formula: […]
# Score is 0 for GIPRCNT values of 100 or above, 50 for GIPRCNT values of 0, and 100 for GIPRCNT values of -100.
row,SMILES,growth
1,Cc1ccc(NS(=O)(=O)c2ccccc2)c(NS(=O)(=O)c2ccccc2)c1,90.5% (inactive)
2,O=C1/C(=C/c2ccc(O)cc2)Cc2ccc(Cl)cc21,73.4% (inactive)
3,COc1ccc(-c2nc(NC(=O)CS(=O)(=O)c3ccc(F)cc3)sc2C)cc1,79.6% (inactive)
4,CCCCCC(CCC)COC(=O)c1ccc(OC)cc1 (stereo not given),89.2% (inactive)
5,N#CN1CC[C@H](C(=O)Nc2ncc(-c3ccccc3)s2)C1,-43.8% (active)
6,COc1cccc(-c2nnc(COc3ccc(-c4nc5ccccc5[nH]4)cc3OC)o2)c1,109% (inactive)
7,CCN(CC)c1ccc(/C=C/C2=[N+](C)c3ccccc3C2(C)C)c(C)c1,7.22% (active)
8,COc1ccc(C2C=C(c3ccc(Cl)cc3)N=C3SC=CN32)c(Br)c1 (stereo not given),63.6% (inactive)
9,CC(=O)[C@H]1CC[C@H]2[C@@H]3CC[C@@H]4CC=C(C=O)C[C@]4(C)[C@H]3CC[C@]12C,80.5% (inactive)
10,CC(=O)Nc1nc(C)c(C(=O)N/N=C/c2cccn2C)s1,109% (inactive)
11,COc1cc(NS(C)(=O)=O)ccc1Nc1c2ccc(Cl)cc2nc2c(OC)cccc12,-13.4% (active)
12,N=C(N)c1ccc(-c2ccc(-c3cccs3)s2)nc1,41.3% (inactive)
13,N#Cc1ccc(-n2cnc(NC(=O)[C@H]3CCN(C#N)C3)c2)cc1,-1.74% (active)
14,COC(=O)[C@]12CC[C@@H](C)[C@H](C)[C@@H]1C1=CC[C@@H]3[C@@]4(C)C/C(=N\O)[C@H](O)[C@@]5(C)COC(=C45)C[C@@]3(C)[C@]1(C)CC2,-87.8% (active)
15,Nc1cc2c(cc1Cl)-c1ccc(Cl)cc1C2=O,89.7% (inactive)
16,COc1cc(C)c2sc3ccccc3c(=O)c2c1NCCN(C)C,50.5% (inactive)
17,O=C(C=P(c1ccccc1)(c1ccccc1)c1ccccc1)c1ccc(Br)cc1,90.9% (inactive)
18,C#CCn1c(-c2cccc(OCCCCl)c2)nc2c1c(=O)n(C)c(=O)n2C,89% (inactive)
19,O=C1NN(c2ccccc2)C(c2cccnc2)=N/C1=C\c1cccnc1,79.6% (inactive)
20,CC(C)/C=N/NC(N)=S,81.3% (inactive)

row,SMILES,growth
1,COC(=O)[C@]12CC[C@@H](C)[C@H](C)[C@@H]1C1=CC[C@@H]3[C@@]4(C)CC(=O)[C@H](O)[C@@](C)(CO)[C@@H]4C(=O)C[C@@]3(C)[C@]1(C)CC2,-0.588% (active)
2,Cc1ccc(S(=O)(=O)Nc2cccc3[nH]c(C(F)(F)F)nc23)cc1,-4.83% (active)
3,COc1cc(OC)cc(-c2n/c(=C\c3c(O)[nH]c4ccc(OC)cc34)cc3c2=Nc2ccccc2-3)c1,103% (inactive)
4,O=C(OCC1OC(n2cc(C(F)(F)F)c(=O)[nH]c2=O)CC1OC(=O)c1ccc([N+](=O)[O-])cc1)c1ccc([N+](=O)[O-])cc1 (stereo not given),90.8% (inactive)
5,Oc1ccc(/C=N\Nc2ccccn2)c(O)c1,9.86% (active)
6,COc1ccc(NC(=O)CCn2cnc3c(cc(-c4ccccc4)n3-c3ccccc3)c2=O)cc1,-10.5% (active)
7,NC(N)=NS(=O)(=O)c1ccc(Nc2ccc3nnc(-c4ccncc4)n3n2)cc1,90.4% (inactive)
8,O=[N+]([O-])c1ccc(Br)o1,97.5% (inactive)
9,COc1ccc(C2=NNC(c3sc(Cl)nc3Cl)C2)cc1 (stereo not given),101% (inactive)
10,CC(CNC(Cc1ccccc1)c1ccccc1)NC(Cc1ccccc1)c1ccccc1 (stereo not given),68.9% (inactive)
11,CCC1(C)OC(=O)NC1=O (stereo not given),100% (inactive)
12,Nc1nc2c(nnn2C2CC(O)C(CO)O2)c(=O)[nH]1 (stereo not given),61.8% (inactive)
13,CS(=O)(=O)Nc1ccc(Nc2c3ccccc3nc3cc(Cl)ccc23)cc1,30.9% (inactive)
14,COc1cccc2c1C(=O)c1c(O)c3c(c(O)c1C2=O)C[C@@](O)(C(=O)COC(=O)c1ccccc1)C[C@@H]3OC1CC(N)C(O)C(C)O1 (stereo not given in full),-84.3% (active)
15,O=C1CC[C@@H](C(=O)N[C@H]2CSSC[C@@H](C(=O)N/C=C/c3ccc(O)cc3)NC(=O)[C@H](Cc3ccccc3)NC(=O)[C@@H]3CCCN3C(=O)[C@@H]3CCCN3C2=O)N1,100% (inactive)
16,COc1ccc(-c2ccc(-c3ccc(C(=N)N)c(F)c3)s2)cc1,-98.9% (active)
17,Cc1nnc2c3nnc(-c4ccc(Cl)cc4)n3c3ccccc3n12,89.1% (inactive)
18,Cc1cc(O)c(C2=NN(c3ccc(S(N)(=O)=O)cc3)C(c3ccc(N(C)C)cc3)C2)c(C)c1Cl (stereo not given),78.7% (inactive)
19,COCCOC(=O)NC(=O)Nc1ccc(C(=O)c2ccc(Cl)cc2)cc1,6.4% (active)
20,Cc1cc(OI)c(C(C)C)cc1-c1cc(C(C)C)c(OI)cc1C,107% (inactive)
